Our source for the Potency, viability (% of control) and viability, % of control values is PubChem BioAssay (NCATS).

A short description of experiment [1]: Viability qHTS for spleen associated tyrosine kinase inhibitor (SYKi) naive MV4-11 cells (AID 1963823). Note: nearly all actives have a fitted effect of over 40% in size. The method in brief:
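Cells: MV4-11, SYK inhibitor naive, 500 per well. Treatment: library compounds, 72 hr, 37 C, 5% CO2. Read-out: CellTiter-Glo luminescence after 10 min RT.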
In general terms: qHTS replaces the single test concentration by a dilution series.

Experiment [2] in a line: Viability qHTS for spleen associated tyrosine kinase inhibitor (SYKi) drug resistant MV4-11 cells (AID 1963824). Note: nearly all actives have a fitted effect of over 35% in size. The method in brief:
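CellTiter-Glo luminescence, read 10 min after reagent addition, reports viability after a 72 hr compound exposure. Cells are an MV4-11 line made resistant to SYK inhibition, seeded at 500 per well onto compound-containing plates.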

Records with an inconclusive call do not appear. Values without a mark were called inactive. The source made the active and inactive calls. Calls come from the whole dose curve; as a rule, active = well fitted cell-killing curve with a large enough effect; inconclusive = small, poorly fitted or top-dose-only effect, or effect the other way; inactive = no such curve, though single readings can be large or run the other way.
Potency is the fitted concentration of half-maximal effect.

`O=c1ccc2ccc(OCCCCN3CCN(c4cccc5sccc45)CC3)cc2[nH]1`: the Potency in experiment [1] is 10.3 µM (active); in experiment [2] it was 7.31 µM (active).
Taken in the same sequence, the figures for `CCC/C=C1\OC(=O)C2=C1CCC(O)C2O` (stereo not given) were “inactive” and “inactive”.
Consider `Cc1ccc(NC(=O)c2ccc(CN3CC[C@H](N(C)C)C3)c(C(F)(F)F)c2)cc1Nc1nccc(-c2cncnc2)n1`, for which the Potency in experiment [1] is 6.32 µM (active); in experiment [2], 7.23 µM (active).
For `O=C(O)C(O[C@@H]1O[C@H](CO[C@@H]2O[C@H](CO)[C@@H](O)[C@H](O)[C@H]2O)[C@@H](O)[C@H](O)[C@H]1O)c1ccccc1` (stereo not given in full) the same measures were “inactive” and “inactive”.
Turning to `CC1=CC(=O)C2(OC3OC(C)C(O)C(OC(=O)/C=C/c4ccccc4)C3O)C=COC(OC3OC(CO)C(O)C(O)C3O)C12` (stereo not given), the Potency entry in experiment [1] and in experiment [2] was “inactive” throughout.
`O=C(OCC1=CC(O)C2C=CO[C@@H](O[C@@H]3O[C@H](CO)[C@@H](O)[C@H](O)[C@H]3O)C12)c1ccccc1` (stereo not given in full): the Potency result in experiment [1] and in experiment [2] was “inactive” throughout.
For `CC(C)CNC(=O)/C=C/CCCCc1ccc2c(c1)OCO2`, the Potency result in experiment [1] and in experiment [2] was “inactive” throughout.
Take `CC(=O)OCC(Cc1ccccc1)NC(=O)C(Cc1ccccc1)NC(=O)c1ccccc1` (stereo not given): the Potency entry in experiment [1] and in experiment [2] was “inactive” each time.
As for `COC(=O)c1c(CC=C(C)C)c(OC2OC(CO)C(O)C(O)C2O)c2ccccc2c1OC1OC(CO)C(O)C(O)C1O` (stereo not given), the Potency entry in experiment [1] and in experiment [2] was “inactive” each time.
On to `C[C@@H]1Cc2c([nH]c3ccccc23)[C@@H](c2c(F)cc(/C=C/C(=O)O)cc2F)N1CC(C)(C)F`, for which the Potency in experiment [1] is 23.5 µM (active); in experiment [2], 20.9 µM (active).
Taken in the same sequence, the figures for `C=C1CCC2(OC1)OC1CC3C4CC=C5CC(O)CC(O[C@@H]6OC[C@@H](O)[C@H](O)[C@H]6O)C5(C)C4CCC3(C)C1(O)C2C` (stereo not given in full) were “inactive” and “inactive”.
On to `C=C(C)C(=O)O[C@H]1[C@H]2C(=C)C(=O)O[C@@H]2C[C@@H](C)/C=C\C(=O)[C@](C)(O)[C@@H]1OC(C)=O`, for which the Potency entry in experiment [1] and in experiment [2] was “inactive” throughout.
In the case of `Nc1ncnc2c1c(-c1ccc(Oc3ccccc3)cc1)cn2C1CCCC1`, the Potency was 0.366 µM (active) in experiment [1] and 1.03 µM (active) in experiment [2].
For `CC1(C)CC[C@]2(C(=O)O)CC[C@]3(C)C(=CCC4[C@@]5(C)C[C@@H](O)[C@H](O)[C@@](C)(CO)C5CC[C@]43C)C2C1` (stereo not given in full) the same measures were “inactive” and 7.96 µM (active).
With `C=C(CO)C12OC1C1(C)C(=CC2=O)C(O)C(O)CC1C` (stereo not given), the Potency entry in experiment [1] and in experiment [2] was “inactive” in each case.
For the compound `CC(=O)N[C@@H](CCCCN)C(=O)N(C)[C@@H](CC(C)C)C(=O)N[C@H](C(=O)N(C)[C@@H](Cc1ccccc1)C(=O)N[C@H](Cc1ccccc1)C(N)=O)C(C)C`, the viability (% of control) in experiment [1] is 93.5% [at 4.97 µM]. Besides, the viability, % of control in experiment [2] was 103% [at 4.97 µM].
Consider `COc1ccc(/C=C\C(=O)O)c(O[C@@H]2O[C@H](CO)[C@@H](O)[C@H](O)[C@H]2O)c1`, for which the Potency entry in experiment [1] and in experiment [2] was “inactive” in each case.
As to `CC1CCC2(C(=O)OC3OC(CO)C(O)C(O)C3O)CCC3(C(=O)O)C(=CCC4C5(C)CCC(OC6OC(C)C(O)C(O)C6O)C(C)(C)C5CCC43C)C2C1C` (stereo not given), the Potency result in experiment [1] and in experiment [2] was “inactive” in each case.
With `CCC[C@@H]1C[C@@H](C(=O)N[C@H](C(C)Cl)[C@H]2O[C@H](SC)[C@H](O)[C@@H](O)[C@H]2O)N(C)C1` (stereo not given in full), the Potency entry in experiment [1] and in experiment [2] was “inactive” each time.
Consider `C=C1C2(C)CC3C4(C)OC(C5OC56C4=CC(=O)OC6(C)C)C3(C)C13C(=O)OC(C)C3(O)C2=O` (stereo not given), for which the Potency entry in experiment [1] and in experiment [2] was “inactive” each time.
For `CC1OC(OC2C(C)OC(OC3C(OC(=O)/C=C/c4ccc(O)cc4)C(CO)OC(OC4(COC(=O)/C=C/c5ccc(O)cc5)OC(CO)C(O)C4O)C3OC3OCC(O)(CO)C3O)C(O)C2O)C(O)C(O)C1O` (stereo not given), the viability (% of control) in experiment [1] is 86.5% [at 9.25 µM]. Also, the viability, % of control in experiment [2] was 112% [at 9.25 µM].
For the compound `CN[C@@H]1[C@@H](O)[C@@H](O[C@@H]2[C@@H](O)[C@H](O[C@H]3O[C@H](CN)[C@@H](O)[C@H](O)[C@H]3O)[C@@H](N)C[C@H]2NC(=O)[C@@H](O)CN)OC[C@]1(C)O`, the Potency result in experiment [1] and in experiment [2] was “inactive” throughout.
Turning to `C=C1C(O)C[C@@H]2C(C(=O)O)=CO[C@@H](O[C@@H]3O[C@H](CO)[C@@H](O)[C@H](O)[C@H]3OC(=O)c3ccc(O)cc3)[C@H]12` (stereo not given in full), the Potency entry in experiment [1] and in experiment [2] was “inactive” in each case.
For the compound `COc1ccc2c(c1)[C@@H]1C[C@]1(C(=O)N1[C@@H]3CC[C@H]1CN(C)C3)Cn1c-2c(C2CCCCC2)c2ccc(C(=O)NS(=O)(=O)N(C)C)cc21`, the Potency in experiment [1] is 11.6 µM (active); in experiment [2], 7.31 µM (active).
Turning to `CN(C)C(CCOc1cccc2ccccc12)c1ccccc1` (stereo not given), the Potency is 18.4 µM (active) in experiment [1] and 14.6 µM (active) in experiment [2].
For `COc1ccc(CNC(=O)c2cc(-c3cncc(C)c3)ncc2-c2nccs2)nc1OC` the same measures were “inactive” and “inactive”.
As to `Cn1ccnc1CCOC(c1cc2nccc(C(=O)O)c2[nH]1)c1ccccc1Cl` (stereo not given), the Potency result in experiment [1] and in experiment [2] was “inactive” each time.
`C=C(C(=O)O[C@H]1C/C(C)=C/CC/C(CO)=C/[C@H]2OC(=O)C(=C)[C@H]12)C(O)CO` (stereo not given in full): the Potency is 2.02 µM (active) in experiment [1] and 0.904 µM (active) in experiment [2].
`CC1(C)C[C@H](O)C[C@@]2(C)[C@H]1[C@H](O)C=C1COC(=O)[C@@]12O`: the Potency result in experiment [1] and in experiment [2] was “inactive” in each case.
As to `COc1c(Nc2ncc(Cl)c(N[C@H]3[C@@H](C(N)=O)[C@@H]4C=C[C@H]3C4)n2)ccc2c1CC[C@@H](N1CCOCC1)CC2`, the Potency was 0.231 µM (active) in experiment [1] and 0.291 µM (active) in experiment [2].
Taken in the same sequence, the figures for `CCOC(=O)COc1ccc2c(c1)C[C@@H](NC[C@H](O)c1cccc(Cl)c1)CC2` were 18.4 µM (active) and 8.2 µM (active).
For `O=C(O[C@H]1[C@H](Oc2ccc(O)cc2CO)O[C@H](CO)[C@@H](O)[C@@H]1O)c1ccccc1` the same measures were “inactive” and “inactive”.
In the case of `CC(=O)OC1C(CO)OC(O[C@H]2[C@H](OC(=O)[C@]34CCC(C)(C)C[C@H]3C3=CCC5[C@@]6(C)CC[C@H](O[C@@H]7O[C@H](C(=O)O)[C@@H](O)[C@H](O[C@@H]8OC[C@@H](O)[C@H](O)[C@H]8O)[C@H]7O[C@@H]7O[C@H](CO)[C@H](O)[C@H](O)[C@H]7O)[C@@](C)(C=O)C6CC[C@@]5(C)[C@]3(C)C[C@H]4O)O[C@H](C)[C@H](OC3OC(C)C(OC4OCC(O)C(O)C4O)C(O)C3O)[C@@H]2O)C(O)C1O` (stereo not given in full), in experiment [1], the viability (% of control) is 87.3% [at 9.25 µM]. In experiment [2], the viability, % of control is 100% [at 9.25 µM].
Consider `CCc1c(Cl)c(O)c(Cl)c(O)c1C(=O)O[C@H]1[C@H](O)[C@H](OC)[C@H](OC/C2=C\C=C\C[C@H](O)/C(C)=C\[C@H](CC)[C@@H](O[C@@H]3OC(C)(C)[C@@H](OC(=O)C(C)C)[C@H](O)[C@@H]3O)/C(C)=C/C(C)=C/C[C@@H]([C@@H](C)O)OC2=O)O[C@@H]1C`, for which the figures for the Potency in experiment [1] and in experiment [2] were 7.09 µM (active) and 3.99 µM (active), respectively.
Regarding `Cc1cc(Nc2ncc3cc(-c4c(Cl)cccc4Cl)c(=O)n(C)c3n2)ccc1F`, the Potency in experiment [1] is 0.461 µM (active); in experiment [2], 0.517 µM (active).
